The target in test [1] is 3',5'-cyclic-AMP phosphodiesterase 4B (Homo sapiens) (UniProt Q07343). Nature of the test: qHTS Assay for Inhibitors of PDE-IV (AID 607; active = well fitted activation curve with a large enough effect in the main read-out, with a control signal flat, not every such curve was filed as active; note: potency is the fitted concentration of half-maximal effect). The procedure, abridged:
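Live HEK293 cells with a modified cyclic nucleotide-gated (CNG) channel report intracellular cAMP via membrane-potential dye fluorescence (ex 535/em 590 nm). Endogenous PDE-IV was targeted. Compounds were tested at up to 22.9 uM final; RO 20-1724 100 uM served as control.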

Test [2] addresses Guanine nucleotide-binding protein G(i) subunit alpha-1 (Homo sapiens) (UniProt P63096). The test can be described thus: qHTS Assay for Inhibitors of RGS12 GoLoco Motif Activity (Green Fluorophore) (AID 879).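 Note: negative values mean loss of peptide binding seen as reduced polarization.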 The procedure, abridged:
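Fluorescence polarization assay: 50 nM Gαi1 with 10 nM FITC-labeled RGS12 GoLoco peptide in 10 mM Tris pH 7.5, 150 mM NaCl, 0.1 mM GDP, 0.05% NP40, 10 min at room temperature with compound.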

Test [3] has as its target Cytochrome P450 2C9 (Homo sapiens) (UniProt P11712). The test can be described thus: qHTS Assay for Inhibitors and Substrates of Cytochrome P450 2C9 (AID 883). Note: nearly all actives have a fitted effect of over 60% in size. Note: potency is the fitted concentration of half-maximal effect. The essentials:
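Signal: luciferase luminescence reporting luciferin produced by CYP2C9. Conditions: 10nM enzyme, Luciferin-H 100uM at KM, 25mM KPO4, 37C, 60 min NADPH-driven reaction. Reference: 57uM sulphaphenazole as 100% inhibition.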

The target of test [4] is Cytochrome P450 3A4 (Homo sapiens) (UniProt P08684). The test can be described thus: qHTS Assay for Activators of Cytochrome P450 3A4 (AID 885). Note: nearly all actives have a fitted effect of over 65% in size. The procedure, abridged:
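Quantitative HTS format: compounds preincubated with 20nM human CYP3A4 and Luciferin-PPXE substrate at KM, reaction started by NADPH regeneration, stopped after 60 min, luciferase luminescence read 20 min later.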

For test [5] the target is unchanged. Nature of the test: qHTS Assay for Inhibitors and Substrates of Cytochrome P450 3A4 (AID 884). Note: nearly all actives have a fitted effect of over 50% in size. Note: potency is the fitted concentration of half-maximal effect. The essentials: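 20 nM human CYP3A4 with 25 uM Luciferin-PPXE (at KM) in 200 mM KPO4, preincubated 10 min with compound; NADPH regeneration started a 60 min RT reaction. Luciferin detected by luminescence, normalized to 57 uM ketoconazole as full inhibition.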
Test [6] concerns the target Cytochrome P450 2D6 (Homo sapiens) (UniProt P10635). Nature of the test: qHTS Assay for Inhibitors and Substrates of Cytochrome P450 2D6 (AID 891). Note: nearly all actives have a fitted effect of over 60% in size. Note: potency is the fitted concentration of half-maximal effect. The procedure, abridged:
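Human CYP2D6 (5 nM) with 30 uM Luciferin-ME EGE (at Km) in 100 mM KPO4, compound preincubated 10 min, then NADPH regeneration system for 60 min at room temperature. Luciferin read by luminescence; normalized to 1.43 uM quinidine.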

The values that follow come from PubChem BioAssay (NCATS).

Results filed as inconclusive are left out. Some structures have more than one record in an assay (separate samples or runs), and their calls can disagree. Activity calls are given as the source filed them. Unless noted, calls come from the whole dose curve; as a rule, active = well fitted curve in the direction sought with a large enough effect; inconclusive = small, poorly fitted or top-dose-only effect, or another doubt; inactive = no such curve, though single readings can be large; an effect the other way counts as inactive or inconclusive.

Cytochrome P450 3A4 (Homo sapiens), sequence (P08684 whole entry, looked up): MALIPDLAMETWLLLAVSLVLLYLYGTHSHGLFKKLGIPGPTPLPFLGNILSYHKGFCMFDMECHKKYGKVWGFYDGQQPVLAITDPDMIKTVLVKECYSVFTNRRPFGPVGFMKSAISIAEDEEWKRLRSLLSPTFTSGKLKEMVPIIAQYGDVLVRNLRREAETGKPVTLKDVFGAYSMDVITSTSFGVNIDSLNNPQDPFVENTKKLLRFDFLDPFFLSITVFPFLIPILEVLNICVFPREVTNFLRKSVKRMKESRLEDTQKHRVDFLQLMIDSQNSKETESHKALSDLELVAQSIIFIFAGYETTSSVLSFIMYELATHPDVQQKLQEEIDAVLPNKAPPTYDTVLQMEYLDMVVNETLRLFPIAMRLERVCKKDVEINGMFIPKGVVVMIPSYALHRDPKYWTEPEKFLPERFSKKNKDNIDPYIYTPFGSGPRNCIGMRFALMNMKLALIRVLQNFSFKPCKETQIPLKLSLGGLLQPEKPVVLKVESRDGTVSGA
Guanine nucleotide-binding protein G(i) subunit alpha-1 (Homo sapiens), sequence (P63096 whole entry, looked up): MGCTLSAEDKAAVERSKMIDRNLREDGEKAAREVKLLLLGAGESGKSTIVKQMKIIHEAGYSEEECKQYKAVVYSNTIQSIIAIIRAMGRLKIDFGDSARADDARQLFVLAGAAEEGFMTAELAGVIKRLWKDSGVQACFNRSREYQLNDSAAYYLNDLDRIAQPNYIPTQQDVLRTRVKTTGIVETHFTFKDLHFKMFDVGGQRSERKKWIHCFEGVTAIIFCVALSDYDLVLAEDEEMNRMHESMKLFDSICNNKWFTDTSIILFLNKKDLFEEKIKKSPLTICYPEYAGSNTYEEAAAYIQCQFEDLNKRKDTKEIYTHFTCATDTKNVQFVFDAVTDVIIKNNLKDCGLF
3',5'-cyclic-AMP phosphodiesterase 4B (Homo sapiens), sequence (Q07343 whole entry, looked up): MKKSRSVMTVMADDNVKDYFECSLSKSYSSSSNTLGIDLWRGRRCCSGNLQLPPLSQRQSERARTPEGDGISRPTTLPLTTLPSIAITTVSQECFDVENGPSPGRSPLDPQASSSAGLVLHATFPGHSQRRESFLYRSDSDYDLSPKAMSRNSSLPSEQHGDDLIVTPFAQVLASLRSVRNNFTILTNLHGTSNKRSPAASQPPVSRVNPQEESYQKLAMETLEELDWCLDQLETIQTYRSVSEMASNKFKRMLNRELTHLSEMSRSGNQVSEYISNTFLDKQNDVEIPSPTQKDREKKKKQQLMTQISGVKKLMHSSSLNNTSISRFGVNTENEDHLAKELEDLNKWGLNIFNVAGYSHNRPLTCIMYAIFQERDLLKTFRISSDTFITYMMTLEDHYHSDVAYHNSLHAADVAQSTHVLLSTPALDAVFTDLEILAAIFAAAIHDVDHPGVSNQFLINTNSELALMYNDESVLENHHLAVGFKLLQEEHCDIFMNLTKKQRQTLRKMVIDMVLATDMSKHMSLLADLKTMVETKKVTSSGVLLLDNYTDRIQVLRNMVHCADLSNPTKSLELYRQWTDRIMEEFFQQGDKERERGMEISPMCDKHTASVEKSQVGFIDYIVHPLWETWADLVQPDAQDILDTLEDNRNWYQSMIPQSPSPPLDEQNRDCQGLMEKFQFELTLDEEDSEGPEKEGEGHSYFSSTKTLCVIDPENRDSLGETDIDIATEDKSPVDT
Cytochrome P450 2C9 (Homo sapiens), sequence (P11712 whole entry, looked up): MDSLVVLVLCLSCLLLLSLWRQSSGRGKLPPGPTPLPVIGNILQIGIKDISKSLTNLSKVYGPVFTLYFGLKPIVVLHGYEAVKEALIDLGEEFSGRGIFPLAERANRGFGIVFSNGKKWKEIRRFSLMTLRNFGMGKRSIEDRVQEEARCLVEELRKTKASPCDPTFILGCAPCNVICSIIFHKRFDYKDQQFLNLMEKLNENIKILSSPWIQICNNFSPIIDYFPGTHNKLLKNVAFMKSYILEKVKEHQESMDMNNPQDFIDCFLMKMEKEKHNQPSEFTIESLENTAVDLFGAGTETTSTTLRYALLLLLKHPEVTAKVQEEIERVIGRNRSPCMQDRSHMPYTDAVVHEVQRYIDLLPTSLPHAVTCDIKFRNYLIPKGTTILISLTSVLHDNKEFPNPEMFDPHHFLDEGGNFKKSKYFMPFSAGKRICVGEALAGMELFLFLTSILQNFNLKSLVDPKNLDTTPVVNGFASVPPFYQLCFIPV
Cytochrome P450 2D6 (Homo sapiens), sequence (P10635 whole entry, looked up): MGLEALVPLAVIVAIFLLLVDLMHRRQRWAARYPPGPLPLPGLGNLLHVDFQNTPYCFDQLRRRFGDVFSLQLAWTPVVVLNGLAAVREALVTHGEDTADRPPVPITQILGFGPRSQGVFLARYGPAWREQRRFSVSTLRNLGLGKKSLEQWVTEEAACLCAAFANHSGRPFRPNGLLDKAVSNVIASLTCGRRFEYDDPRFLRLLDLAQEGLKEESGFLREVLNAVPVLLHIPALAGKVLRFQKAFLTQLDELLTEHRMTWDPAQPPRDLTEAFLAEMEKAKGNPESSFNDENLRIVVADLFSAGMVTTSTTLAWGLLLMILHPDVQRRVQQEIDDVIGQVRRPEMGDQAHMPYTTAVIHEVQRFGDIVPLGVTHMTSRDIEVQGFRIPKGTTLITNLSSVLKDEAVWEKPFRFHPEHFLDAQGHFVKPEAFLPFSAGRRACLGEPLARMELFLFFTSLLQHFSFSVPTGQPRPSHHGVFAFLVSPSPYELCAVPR

Take `N=C(N)c1ccc(N)cc1`: the Potency result in test [1] and in test [2] was “inactive” each time.

In the case of `O=C(O)Cc1ccc(O)c(O)c1`, the Potency result in test [1] was “inactive”.

With `COc1ccc(-c2ccc(N)[n+](CCCC(=O)O)n2)cc1`, the Potency entry in test [1] is “inactive”.

Take `CC(C)NC[C@H](O)COc1ccc(CC(N)=O)cc1`: the Potency entry in test [1] and in test [2] was “inactive” each time.

With `O=c1oc(Cl)c(Cl)c2ccccc12`, the Potency result in test [1] and in test [2] was “inactive” each time.

As to `O=c1[nH]c2ccccc2c2ccccc12`, the Potency entry in test [1] and in test [2] was “inactive” throughout.

Consider `NCCNS(=O)(=O)c1cccc2c(Cl)cccc12`, for which the Potency result in test [1] and in test [2] was “inactive” each time.

With `Nc1nc2ccc(Cl)cc2c2nc(-c3ccco3)nn12`, the Potency result in test [1] and in test [2] was “inactive” in each case.

Regarding `Cc1cc2c(cc1Cl)N(C(=O)Nc1ccnc3ccccc13)CC2`, the Potency entry in test [1] and in test [2] was “inactive” throughout.

Consider `Cn1ccnc1`, for which the Potency entry in test [1] and in test [2] was “inactive” throughout.

On to `O=c1[nH]ccc2c(O)cccc12`, for which the Potency entry in test [1], in test [2], in test [3] and in test [4] was “inactive” throughout.

On to `C[N+](C)(C)CC=O`, for which the Potency result in test [1] and in test [2] was “inactive” in each case.

With `CCCn1c(=O)c2[nH]c(C3CCCC3)nc2n(CCC)c1=O`, the Potency in test [1] was 5.01 µM (active) and inactive. Also, the Potency result in test [2], in test [3], in test [5] and in test [6] was “inactive” each time.

As to `Cc1nc(N=Nc2cc(S(=O)(=O)O)c3cc([N+](=O)[O-])cc(S(=O)(=O)O)c3c2)c(COP(=O)(O)O)c(C=O)c1O`, the Potency result in test [1], in test [2], in test [3], in test [5], in test [4] and in test [6] was “inactive” throughout.

As for `O=c1onc2cnc3ccccc3n12`, the Potency entry in test [1], in test [2], in test [3], in test [4] and in test [6] was “inactive” each time. In test [5], the Potency was 10 µM (active).

For the compound `O=C1Nc2ccc(I)cc2/C1=C/c1cc(Br)c(O)c(Br)c1`, the Potency entry in test [1] and in test [2] was “inactive” each time.

With `NC(N)=NC(N)=Nc1cccc(Cl)c1`, the Potency result in test [1], in test [2], in test [3], in test [5] and in test [4] was “inactive” in each case.

Take `CCCc1c(-c2ccc(O)cc2)nn(-c2ccc(O)cc2)c1-c1ccc(O)cc1`: the Potency entry in test [1], in test [2] and in test [4] was “inactive” throughout. In addition, the Potency in test [3] was 3.16 µM (active); in test [5], 2.51 µM (active); in test [6], 39.8 µM (active).

In the case of `CCCCCCCC/C=C\CCCCCCCC(=O)NCCc1ccc(O)c(O)c1`, the Potency entry in test [1], in test [2] and in test [4] was “inactive” throughout. The Potency in test [3] is 1.58 µM (active); in test [5], 3.16 µM (active).

`COc1cc(/C=C(\C#N)C(=O)c2ccc(O)c(O)c2)cc(I)c1O`: the Potency result in test [1], in test [2] and in test [4] was “inactive” each time. The Potency in test [3] was 0.501 µM (active).

On to `Cn1c(=O)[nH]c2ncn(C)c2c1=O`, for which the Potency result in test [1], in test [2] and in test [5] was “inactive” each time.

`NCCS(=O)O`: the Potency entry in test [1], in test [2], in test [3] and in test [6] was “inactive” each time.
